This note sets out measurements from PubChem BioAssay (NCATS).

“And” between values parts separate entries of the source, which are not always exact repeats. Equal values may be shown once. Records with an inconclusive call do not appear. More than one record can exist for a structure, and the calls need not agree. The source made the active and inactive calls. Unless noted, the call rests on the fitted dose curve; in most records, active means well fitted curve in the direction sought with a large enough effect; inconclusive means small, poorly fitted or top-dose-only effect, or another doubt; inactive means no such curve, though single readings can be large; an effect the other way counts as inactive or inconclusive. A value given as a limit tells only on which side of the number the result lay.

Assay [1] in a line: AP1 Signaling Pathway (AID 357; active means well fitted curve in either direction with a large enough effect, not every such curve was filed as active;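 further: ME-180 reporter cells stimulated with EGF at its EC50 level; on the % scale 0 is the no-effect control and ±100 the full control effect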). Conditions: ME-180 AP-1-bla reporter, EGF-induced, beta-lactamase ratio, 5 h. Summed up: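 First, ME-180 AP-1-bla cells were cultured overnight at 37 °C in low-serum Opti-MEM. Next, titrated compounds with EC50 EGF were incubated 5 hours. Finally, CCF4 was added for 2.5 hours and the 460/530 nm ratio recorded.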
Assay [2] deals with Cytochrome P450 1A2 (Homo sapiens) (UniProt P05177). The assay is described as follows: p450-cyp1a2 (AID 410; calls by dose curve; further: potency means the concentration at half of the fitted maximal effect;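 on activity change, negative = inhibition: -100% = full effect of reference inhibitor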). In short, it runs like this:
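O-Demethylation of luciferin 6' methyl ether by human CYP1A2 is monitored as luciferase luminescence. Substrate sits at Km (100uM); enzyme is 20nM. Values are scaled to 57 uM furafylline as maximal inhibition.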

The nature of assay [3]: NFAT Signaling Pathway (AID 444; active means well fitted curve in either direction with a large enough effect, not every such curve was filed as active;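 further: carbachol stimulus at about its EC50 of 1 µM final; on the % scale 0 is the no-effect control and ±100 the full control effect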). The following applies: Jurkat NFAT-bla M1, carbachol, beta-lactamase ratio, 5 h; at 7.69 µM (top of the series) unless noted. In short, it runs like this: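 Jurkat cells carrying an NFAT-driven β-lactamase reporter and co-transfected muscarinic M1 receptor were treated with compound plus carbachol (1 uM final, an EC50 level) for 5 h at 37 °C. CCF4 loading followed for 1 h at RT; 460/530 nm ratio gave %activity.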

Assay [4] is described as follows: Stat Signaling Pathway (AID 446; active means well fitted curve in either direction with a large enough effect, not every such curve was filed as active;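 further: ME-180 cervical cancer cells given 40 pM IL-6 alongside compound; SIE-controlled beta-lactamase reporter measured as 460/530 nm FRET emission ratio; on the % scale 0 is the no-effect control and ±100 the full control effect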). The following applies: ME-180 (cervical carcinoma) SIE beta-lactamase reporter, IL-6 stimulated, 5 h. In short, it runs like this: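 FRET read-out (405 nm excitation, 460/530 nm emission) of a beta-lactamase reporter under a STAT-inducible element in ME-180 cervical carcinoma cells. Cells with compound receive 40 pM IL-6 for 5 h. Values are normalised to AC90 stimulation and AC90 JAK-inhibitor controls.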

The target of assay [5] is Glucocorticoid receptor (Homo sapiens) (UniProt P04150). Nature of the assay: GR-GFP Redistribution (AID 450;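 active means compounds whose dose series gives a full or clear partial fitted curve of increased nuclear translocation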; further: potency means the concentration at half of the fitted maximal effect). The following applies: U2OS GR-GFP nuclear translocation, laser cytometry, 2 h.
Assay [6] shares this target. Nature of the assay: GR-EFC Redistribution (AID 451; calls by dose curve; further: potency means the concentration at half of the fitted maximal effect). Conditions: CHO-K1 GR-EFC translocation, beta-gal luminescence, 2 h. In short, it runs like this:
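CHO-K1 cells stably expressing nuclear-localized β-gal enzyme acceptor and GR fused C-terminally to the enzyme donor fragment; ligand-driven nuclear translocation restores β-gal by complementation. Compounds titrated up to 46 uM final, 2 h at 37 °C; luminescence read.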

In assay [7] the target is Mitogen-activated protein kinase 10 (Mus musculus) (UniProt Q61831). Nature of the assay: JNK3 AlphaScreen Assay (AID 530; active means well fitted curve in either direction with a large enough effect, not every such curve was filed as active;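 further: kinase came from lysate of stimulated human HepG2 cells; signal reports phosphorylation of biotinylated GST-cJun 1-79 at Ser73 with 10 µM ATP; on the % scale 0 is the no-effect control and ±100 the full control effect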). In short, it runs like this:
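Phosphorylation of biotinylated GST-cJun(1-79) at Ser73 is measured by AlphaScreen proximity luminescence. Enzyme is JNK3 in HepG2 lysates activated with interleukin-1beta and tumor necrosis factor alpha; ATP is 10 uM final.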

Assay [8] addresses 3',5'-cyclic-AMP phosphodiesterase 4B (Homo sapiens) (UniProt Q07343). The assay is described as follows: qHTS Assay for Inhibitors of PDE-IV (AID 607; active means well fitted activation curve with a large enough effect in the main read-out, with a control signal flat, not every such curve was filed as active; further: % of control where 0% means no effect). Summed up:
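Cell-based read-out of cAMP via a modified cyclic nucleotide-gated channel and membrane potential dye (535/590 nm) in HEK293 cells expressing PDE4 endogenously. Compounds tested up to 22.9 uM final; 100 uM RO 20-1724 reference.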

Assay [9] can be described thus: qHTS Assay for Lipid Storage Modulators (AID 1519; calls by dose curve). Conditions: Drosophila S3 cells, BODIPY lipid droplet/cell ratio, laser cytometry, cells loaded with oleic acid; for activity change, negative = inhibition: at 25.7 µM (top of the series). In short, it runs like this:
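Cells seeded at 5,000 per well were treated with compounds over a concentration series and loaded with oleic acid (400 uM, as added). Lipid droplet fluorescence (488 nm excitation, 500-530 nm channel) was read by laser-scanning cytometry and normalized to 20 uM Triacsin C.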

Assay [10] concerns the target ATP-dependent 6-phosphofructokinase (Trypanosoma brucei brucei) (UniProt O15648). Nature of the assay: qHTS Assay to Find Inhibitors of T. brucei phosphofructokinase: hit validation (AID 492961). In short, it runs like this:
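Reaction: 0.1 M triethanolamine pH 8.0, 5 mM MgCl2, F6P 0.5 mM, ATP 0.1 mM, PFK 1.25 nM, 45 min RT. Read-out: ADP-Glo luminescence. Analysis: concentration-response fits, classed by r2 and efficacy.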

For assay [11], the target named is Ubiquitin carboxyl-terminal hydrolase 1 (Homo sapiens) (UniProt O94782). The assay is described as follows: Inhibitors of USP1/UAF1: Pilot qHTS (AID 504865).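 Further: rhodamine fluorescence freed from ubiquitin-rhodamine substrate followed over time; top concentration of the series differs between compounds; on the % scale 0 is the no-effect control and ±100 the full control effect; nearly all actives have a fitted effect of over 35% in size.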 In short, it runs like this:
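1nM USP1/UAF1 + cpd, 15 min RT; start w/ Ub-Rho 150nM final; kinetic FL 480/540 nm, 6 reads q60 s. Buffer 50mM HEPES pH 7.8, 0.5mM EDTA, 1mM TCEP, 0.01% Tween-20, 0.1 mg/ml BSA.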

Assay [12] concerns the target Luciferin 4-monooxygenase (Photinus pyralis) (UniProt P08659). The assay is described as follows: Biochemical firefly luciferase enzyme assay for NPC (AID 624030).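 Further: purified P. pyralis luciferase at 10 nM with luciferin and ATP substrate; 0% = DMSO and -100% = full luciferase inhibition by PTC124 control; nearly all actives have a fitted effect of over 70% in size.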 Summed up:
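Counter-screen for direct inhibition of the luciferase enzyme by approved-drug library compounds, run at 10 nM enzyme in 50 mM Tris acetate (final). Luminescence was read within 5 min of enzyme-buffer addition and normalized to PTC124 versus DMSO (0%).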

Assay [13] is described as follows: qHTS profiling for inhibitors of Plasmodium falciparum proliferation (AID 504749).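 Further: 0% = DMSO vehicle and full inhibition = artemisinin control; nearly all actives have a fitted effect of over 60% in size.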 The following applies: P. falciparum in erythrocytes, SYBR Green DNA, 72 h, at 12.8 µM (top of the series). In short, it runs like this:
(§1)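 Quantitative HTS: compounds pinned into medium, infected erythrocytes added (0.3% parasitemia, 2.5% hematocrit), 72 h culture at 37 C under 5% CO2. Saponin/Triton lysis with SYBR Green I, overnight RT, then fluorescence read.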

For the next assay, the system named is AS120. The assay is described as above. The following applies: P. falciparum in erythrocytes, SYBR Green DNA, 72 h; series mostly up to 28.7 µM. In short, it runs like this: as §1
The next assay concerns CP238. The assay is described as above. The following applies: P. falciparum in erythrocytes, SYBR Green DNA, 72 h; series mostly up to 12.8 µM. In short, it runs like this:
as §1

In the next assay the test system is FAB9. The assay is described as above. Conditions: P. falciparum in erythrocytes, SYBR Green DNA, 72 h; series mostly up to 12.8 µM. In short, it runs like this: as §1
In assay [14] the target is Guanine nucleotide-binding protein G(i) subunit alpha-1 (Homo sapiens) (UniProt P63096). Nature of the assay: qHTS Assay for Inhibitors of RGS12 GoLoco Motif Activity (Green Fluorophore) (AID 879).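 Further: 0% = labeled peptide with Gαi1 and full inhibition = labeled peptide alone without protein; negative values mean loss of peptide binding seen as reduced polarization.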 Summed up:
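A drop in FITC polarization marked displacement of the FITC-tagged RGS12 GoLoco peptide (10 nM) from Gαi1 (50 nM). Compounds were incubated 10 min at room temperature in Tris pH 7.5 buffer containing 150 mM NaCl, 0.1 mM GDP and 0.05% NP40; unlabeled peptide titration served as control.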

Assay [15] concerns the target Pyruvate kinase (Leishmania mexicana) (UniProt Q27686). Nature of the assay: qHTS Validation Assay for Inhibitors of Leishmania Mexicana Pyruvate Kinase (AID 945).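 Further: 0% = DMSO only neutral control wells.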 In short, it runs like this: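 Luminescent ATP detection (PKLight) after a 1 h room-temperature reaction of 0.2 nM LmPYK E451W mutant with 0.5 mM PEP and 0.1 mM ADP at pH 7.2. Activity is normalized to DMSO-only control wells.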

For assay [16], the target named is alpha-glucosidase (Oryza sativa, rice) (UniProt Q653V4). The assay is described as follows: Counterscreen for Glucocerebrosidase Inhibitors: qHTS Assay for Rice alpha-Glucosidase at pH 5.0 (AID 997).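 Further: 0% = full activity with enzyme and -100% = basal without enzyme.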 In short, it runs like this: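 Endpoint fluorogenic assay at pH 5.0: compounds (0.7 nM to 77 uM) titrated against 4 nM rice enzyme and 400 uM 4-MU-alpha-glucoside for 20 min at room temperature; NaOH/glycine stop, read ex 365/em 440 nm, Hill-fitted AC50.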

Assay [17] has as its target Pyruvate kinase PKM (Homo sapiens) (UniProt P14618). Nature of the assay: qHTS Assay for Activators of Human Muscle Pyruvate Kinase (AID 954; active means well fitted curve in the direction sought with a large enough effect, not every such curve was filed as active;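 further: 0% = uninhibited enzyme and -100% = no enzyme or full thiadiazolimine inhibition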). In short, it runs like this: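 ATP production by PKM2 detected via luciferase luminescence after 1 h room-temperature reaction (0.1 nM enzyme, PEP at Km 0.5 mM, ADP 0.1 mM, pH 7.2 imidazole buffer). Inhibition scaled to no-enzyme control; activation referenced to 0.3 nM enzyme wells.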

[18] abbreviates: at 7.69 µM (top of the series) unless noted.
[19] abbreviates: measured here: cell count channel max response.
Where [20] appears, read: measured here: lipid channel max response.

Sequence of Glucocorticoid receptor (Homo sapiens) (P04150 whole entry, looked up): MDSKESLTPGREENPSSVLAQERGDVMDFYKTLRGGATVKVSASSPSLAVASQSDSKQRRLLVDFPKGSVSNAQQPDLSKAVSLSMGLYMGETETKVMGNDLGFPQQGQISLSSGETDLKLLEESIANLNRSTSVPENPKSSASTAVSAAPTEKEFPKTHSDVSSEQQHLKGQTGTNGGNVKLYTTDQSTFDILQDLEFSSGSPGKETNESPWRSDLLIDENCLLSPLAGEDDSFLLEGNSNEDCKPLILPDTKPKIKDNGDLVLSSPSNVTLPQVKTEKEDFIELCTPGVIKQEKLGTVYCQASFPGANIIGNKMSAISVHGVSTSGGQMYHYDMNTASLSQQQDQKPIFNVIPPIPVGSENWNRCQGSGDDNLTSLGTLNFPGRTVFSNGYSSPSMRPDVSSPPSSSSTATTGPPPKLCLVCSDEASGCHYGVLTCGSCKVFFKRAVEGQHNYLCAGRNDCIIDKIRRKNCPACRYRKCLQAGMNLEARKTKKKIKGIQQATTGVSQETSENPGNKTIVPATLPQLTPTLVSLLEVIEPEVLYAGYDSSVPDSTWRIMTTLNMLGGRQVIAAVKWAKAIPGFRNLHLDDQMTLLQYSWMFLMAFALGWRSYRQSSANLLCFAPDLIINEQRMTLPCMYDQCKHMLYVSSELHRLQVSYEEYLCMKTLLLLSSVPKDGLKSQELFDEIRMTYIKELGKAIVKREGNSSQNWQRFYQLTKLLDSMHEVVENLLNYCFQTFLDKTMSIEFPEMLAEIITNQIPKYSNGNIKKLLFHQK
Sequence of 3',5'-cyclic-AMP phosphodiesterase 4B (Homo sapiens) (Q07343 whole entry, looked up): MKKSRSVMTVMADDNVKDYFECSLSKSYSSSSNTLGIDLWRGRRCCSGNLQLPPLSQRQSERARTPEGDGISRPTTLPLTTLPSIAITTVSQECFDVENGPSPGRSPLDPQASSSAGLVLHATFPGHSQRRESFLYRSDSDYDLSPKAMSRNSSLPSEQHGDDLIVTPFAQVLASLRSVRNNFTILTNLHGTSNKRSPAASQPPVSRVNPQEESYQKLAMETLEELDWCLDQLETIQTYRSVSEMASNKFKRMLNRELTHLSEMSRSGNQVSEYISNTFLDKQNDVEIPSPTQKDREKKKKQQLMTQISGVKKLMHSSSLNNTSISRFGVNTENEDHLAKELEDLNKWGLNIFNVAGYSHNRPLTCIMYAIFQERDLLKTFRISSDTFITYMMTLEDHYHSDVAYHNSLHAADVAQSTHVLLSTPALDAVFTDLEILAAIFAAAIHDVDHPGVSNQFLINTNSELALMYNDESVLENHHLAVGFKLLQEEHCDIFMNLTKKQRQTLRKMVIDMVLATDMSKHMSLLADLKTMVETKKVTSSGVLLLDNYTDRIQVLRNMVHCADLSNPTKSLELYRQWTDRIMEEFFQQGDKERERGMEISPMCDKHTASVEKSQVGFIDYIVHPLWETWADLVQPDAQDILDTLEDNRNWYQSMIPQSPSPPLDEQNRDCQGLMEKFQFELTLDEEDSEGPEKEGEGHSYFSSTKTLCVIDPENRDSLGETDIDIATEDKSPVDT
Sequence of Cytochrome P450 1A2 (Homo sapiens) (P05177 whole entry, looked up): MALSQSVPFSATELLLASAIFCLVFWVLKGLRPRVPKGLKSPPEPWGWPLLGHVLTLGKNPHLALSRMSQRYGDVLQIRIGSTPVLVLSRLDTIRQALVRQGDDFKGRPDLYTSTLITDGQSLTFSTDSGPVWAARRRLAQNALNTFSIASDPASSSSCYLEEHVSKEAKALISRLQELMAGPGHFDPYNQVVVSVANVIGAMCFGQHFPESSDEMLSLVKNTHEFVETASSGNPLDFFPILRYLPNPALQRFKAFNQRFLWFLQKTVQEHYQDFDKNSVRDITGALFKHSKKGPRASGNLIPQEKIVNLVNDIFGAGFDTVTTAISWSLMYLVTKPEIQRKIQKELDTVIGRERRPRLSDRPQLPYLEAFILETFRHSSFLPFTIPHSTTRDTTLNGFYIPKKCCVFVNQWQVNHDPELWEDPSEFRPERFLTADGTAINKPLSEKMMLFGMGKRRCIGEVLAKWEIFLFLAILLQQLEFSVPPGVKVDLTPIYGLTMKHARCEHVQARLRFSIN
Sequence of Guanine nucleotide-binding protein G(i) subunit alpha-1 (Homo sapiens) (P63096 whole entry, looked up): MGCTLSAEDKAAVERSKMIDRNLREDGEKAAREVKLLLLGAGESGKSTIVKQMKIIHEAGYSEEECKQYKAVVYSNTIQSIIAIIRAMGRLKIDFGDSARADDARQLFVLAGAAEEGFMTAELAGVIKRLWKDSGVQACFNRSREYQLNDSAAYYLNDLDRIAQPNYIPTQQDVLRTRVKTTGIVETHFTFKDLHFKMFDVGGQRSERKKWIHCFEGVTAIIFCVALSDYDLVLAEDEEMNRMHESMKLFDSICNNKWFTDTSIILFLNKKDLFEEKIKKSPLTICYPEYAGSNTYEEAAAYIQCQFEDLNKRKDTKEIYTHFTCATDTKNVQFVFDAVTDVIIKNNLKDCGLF
Sequence of Ubiquitin carboxyl-terminal hydrolase 1 (Homo sapiens) (O94782 whole entry, looked up): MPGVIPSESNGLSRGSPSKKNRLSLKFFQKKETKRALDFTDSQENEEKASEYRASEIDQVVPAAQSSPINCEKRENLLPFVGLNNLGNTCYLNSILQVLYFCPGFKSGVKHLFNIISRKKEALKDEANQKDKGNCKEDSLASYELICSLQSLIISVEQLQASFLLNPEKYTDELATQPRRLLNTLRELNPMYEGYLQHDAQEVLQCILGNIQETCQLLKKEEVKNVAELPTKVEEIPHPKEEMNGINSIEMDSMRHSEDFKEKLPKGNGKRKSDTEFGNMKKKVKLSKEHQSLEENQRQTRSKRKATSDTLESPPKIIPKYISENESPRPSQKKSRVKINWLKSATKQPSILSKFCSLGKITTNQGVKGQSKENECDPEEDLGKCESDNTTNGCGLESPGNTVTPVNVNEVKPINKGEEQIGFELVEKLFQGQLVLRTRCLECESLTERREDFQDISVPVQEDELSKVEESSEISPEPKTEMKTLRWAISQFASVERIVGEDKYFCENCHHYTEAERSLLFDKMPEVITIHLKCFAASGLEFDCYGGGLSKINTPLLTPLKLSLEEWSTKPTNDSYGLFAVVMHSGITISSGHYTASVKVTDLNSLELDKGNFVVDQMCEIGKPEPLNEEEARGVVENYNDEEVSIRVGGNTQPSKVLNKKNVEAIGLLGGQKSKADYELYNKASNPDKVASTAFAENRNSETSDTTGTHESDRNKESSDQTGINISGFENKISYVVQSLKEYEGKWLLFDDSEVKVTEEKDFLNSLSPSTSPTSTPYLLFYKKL
Sequence of Pyruvate kinase (Leishmania mexicana) (Q27686 2-499 E452W): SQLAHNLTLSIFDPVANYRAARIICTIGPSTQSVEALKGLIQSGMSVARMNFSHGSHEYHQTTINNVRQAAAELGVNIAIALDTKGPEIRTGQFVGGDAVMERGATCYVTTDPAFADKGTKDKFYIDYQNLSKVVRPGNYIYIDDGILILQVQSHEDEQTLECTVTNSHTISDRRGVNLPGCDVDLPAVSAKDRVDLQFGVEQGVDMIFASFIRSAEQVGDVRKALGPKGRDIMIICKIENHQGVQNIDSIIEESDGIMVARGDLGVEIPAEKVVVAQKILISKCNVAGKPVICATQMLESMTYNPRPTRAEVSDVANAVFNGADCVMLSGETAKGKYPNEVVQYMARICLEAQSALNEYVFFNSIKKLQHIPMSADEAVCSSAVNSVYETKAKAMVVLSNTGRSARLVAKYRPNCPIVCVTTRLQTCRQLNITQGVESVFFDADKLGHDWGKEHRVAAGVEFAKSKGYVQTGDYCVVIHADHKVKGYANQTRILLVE
Sequence of Luciferin 4-monooxygenase (Photinus pyralis) (P08659 whole entry, looked up): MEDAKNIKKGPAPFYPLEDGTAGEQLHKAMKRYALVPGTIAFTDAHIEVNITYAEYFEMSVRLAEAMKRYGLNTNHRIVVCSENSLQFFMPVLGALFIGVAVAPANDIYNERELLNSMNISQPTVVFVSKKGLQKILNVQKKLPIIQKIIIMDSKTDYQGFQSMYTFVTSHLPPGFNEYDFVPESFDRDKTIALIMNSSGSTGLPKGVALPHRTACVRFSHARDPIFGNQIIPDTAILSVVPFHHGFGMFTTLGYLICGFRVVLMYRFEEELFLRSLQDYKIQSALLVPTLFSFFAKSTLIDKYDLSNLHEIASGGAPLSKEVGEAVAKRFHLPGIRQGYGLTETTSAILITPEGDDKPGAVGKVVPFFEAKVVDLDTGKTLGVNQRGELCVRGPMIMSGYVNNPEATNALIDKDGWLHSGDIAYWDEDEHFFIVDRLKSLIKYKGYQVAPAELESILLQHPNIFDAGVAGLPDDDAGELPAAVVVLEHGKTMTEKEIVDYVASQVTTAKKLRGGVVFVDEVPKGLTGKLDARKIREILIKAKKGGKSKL
Sequence of Pyruvate kinase PKM (Homo sapiens) (P14618 whole entry, looked up): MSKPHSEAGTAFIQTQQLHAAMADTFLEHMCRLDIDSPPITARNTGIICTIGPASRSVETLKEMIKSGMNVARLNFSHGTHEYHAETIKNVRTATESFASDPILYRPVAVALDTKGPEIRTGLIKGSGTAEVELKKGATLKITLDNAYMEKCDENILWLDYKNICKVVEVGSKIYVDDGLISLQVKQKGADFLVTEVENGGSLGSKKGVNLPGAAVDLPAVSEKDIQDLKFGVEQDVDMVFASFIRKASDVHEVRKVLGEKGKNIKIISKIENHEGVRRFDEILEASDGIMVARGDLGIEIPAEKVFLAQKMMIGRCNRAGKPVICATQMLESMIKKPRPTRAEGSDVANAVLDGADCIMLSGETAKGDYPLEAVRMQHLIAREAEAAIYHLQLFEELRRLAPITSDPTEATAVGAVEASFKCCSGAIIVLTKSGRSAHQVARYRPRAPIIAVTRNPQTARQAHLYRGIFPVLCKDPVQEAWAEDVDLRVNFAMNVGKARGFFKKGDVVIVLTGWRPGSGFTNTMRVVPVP

With `CN(N=O)C(=O)N[C@H]1[C@@H](O)[C@H](O)[C@H](CO)O[C@@H]1O`, the activity change, negative = inhibition in assay [1] (setting [18]) is 22% [at 17.2 µM] (inactive); in assay [3], 5.2% [at 17.2 µM] (inactive); in [9] it was -1.88% (inactive). The Potency entry (in assay [2]; in assay [7]; in assay [8]; in assay [11]; in the assay with AS120; in the assay with CP238) was “inactive” in each case. For the same compound, the Potency entry in the assay on FAB9 is “inactive”. In addition, the results for the activity, negative = inhibition in assay [4] (setting [18]), in assay [13] (parasite line A) and in assay [13] (parasite line B) were -4.53% [at 17.2 µM] (inactive), 2.49% (inactive) and 8.62% (inactive), respectively. Besides, the Potency in assay [5] and in [6] was > 20.6 µM (inactive) each time. Besides, the values for the max response in assay [9] (setting [19]) and in [9] (setting [20]) were -12.1% and -12.9%, respectively. Further, the compound was classed as inactive in assay [10] and in assay [12].
As for `C[C@@H](COc1ccccc1)N(CCCl)Cc1ccccc1`, the activity change, negative = inhibition in [1] (at 17.2 µM (top of the series)) was -0.257% (inactive); in [1] (at 38 µM (top of the series)), 0.967% (inactive); in assay [9], 0.574% (inactive). Besides, the Potency in [2] was 12.6 µM (active); in [5], > 46 µM (inactive) and > 20.6 µM (inactive); in assay [6], > 46 µM (inactive) and > 20.6 µM (inactive). The activity, negative = inhibition in assay [4] (setting [18]) is 1.89% [at 17.2 µM] (inactive). For the same compound, the Potency entry in assay [7], in assay [8] and in assay [14] was “inactive” in each case. In addition, the call in [15] and in [16] was inactive. In addition, the max response was -7.22% in assay [9] (setting [19]) and -6.85% in assay [9] (setting [20]).
In the case of `CC(C)COC[C@H](CN(Cc1ccccc1)c1ccccc1)N1CCCC1`, the activity change, negative = inhibition in assay [1] (setting [18]) was 15.1% [at 38 µM] (inactive); in assay [3], -5.29% [at 38 µM] (inactive); in [9], -12.4% (inactive). In addition, the Potency entry in assay [2] was “inactive and 12.6 µM (active)”; in assay [5], > 46 µM (inactive) and > 20.6 µM (inactive); in assay [6], > 46 µM (inactive) and > 20.6 µM (inactive). Further, the activity, negative = inhibition was -1.52% (inactive) in assay [4] (at 17.2 µM (top of the series)) and -10.2% (inactive) in [4] (at 38 µM (top of the series)). In addition, the Potency result in assay [7], in assay [8], in assay [14] and in assay [11] was “inactive” in each case. Moreover, the compound was called inactive in [15], in assay [17] and in assay [16]. Also, the max response was -16.9% in [9] (setting [19]) and -26.5% in assay [9] (setting [20]).
